According to PubChem BioAssay (Tox21):
The source made the active and inactive calls. The call rests on the fitted dose curve; in most records, active means well fitted curve in the direction sought with a large enough effect in the repeat runs; inconclusive means weak or mixed curves; inactive means flat fitted curve, though single readings scatter.

Key:
[1] = qHTS assay to test for compound auto fluorescence at 535 nm (green) in HEK293 cells (AID 720680)
[2] = qHTS assay to test for compound auto fluorescence at 460 nm (blue) in HEK293 cell free culture (AID 720681)
Outline: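 Compounds were added to cell-free DMEM with 10% FBS and fluorescence read directly. The blue channel used 405 nm excitation and 460 nm emission, with triamterene as the reference fluorophore.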

[3] = qHTS assay to test for compound auto fluorescence at 535 nm (green) in HEK293 cell free culture (AID 720682)
Outline: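 Read-out: 485/535 nm fluorescence intensity, calibrated against fluorescein. Medium only (DMEM + 10% FBS, no cells); test compound or DMSO vehicle added by pintool before plate reading.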

[4] = qHTS assay to test for compound auto fluorescence at 590 nm (red) in HEK293 cell free culture (AID 720683)
Outline: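 Cell-free wells of DMEM with 10% FBS received compound, and intrinsic fluorescence was read at excitation/emission 540/590 nm. Values expressed as equivalence to Rose Bengal sodium.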

[5] = qHTS assay to test for compound auto fluorescence at 590 nm (red) in HepG2 cell free culture (AID 720684)
Outline: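 Compounds are added to culture medium (MEM, 10% FBS) lacking cells, then fluorescence is read at excitation 540 nm, emission 590 nm, with Rose Bengal sodium as the equivalency standard.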

[6] = qHTS assay to test for compound auto fluorescence at 460 nm (blue) in HepG2 cell free culture (AID 720685)
Outline: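 Compound (23 nL) or DMSO pinned into cell-free MEM with 10% FBS; blue fluorescence read at 405/460 nm excitation/emission, expressed as auto-fluorescence equivalency to triamterene.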

[7] = qHTS assay to test for compound auto fluorescence at 535 nm (green) in HepG2 cell free culture (AID 720686)
[8] = qHTS assay to test for compound auto fluorescence at 460 nm (blue) in HepG2 cells (AID 720687)
Outline: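 HepG2 cells in MEM with 10% FBS, attached overnight at 37 C, were exposed to compound or DMSO for 1 hr at 37 C, 5% CO2. Blue fluorescence was read at 405/460 nm, with triamterene as reference fluorophore.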
On the % scale 0 is the no-effect control and ±100 the full control effect.

CCCCCCCCOC(C)=O
inactive: outcome [1] | outcome [2] | outcome [3] | outcome [4] | outcome [5] | outcome [6] | outcome [7] | outcome [8]

Cc1oc(=O)oc1CN1CCN(c2cc3c(cc2F)c(=O)c(C(=O)O)c2n3C(C)S2)CC1 (stereo unspecified)
inactive: outcome [1] | outcome [2] | outcome [3] | outcome [4] | outcome [5] | outcome [6] | outcome [7] | outcome [8]

C=C(C)[C@@H]1CC[C@@H](C)C[C@@H]1O
inactive: outcome [1] | outcome [2] | outcome [3] | outcome [4] | outcome [5] | outcome [6] | outcome [7] | outcome [8]

O=C1NC2NC(=O)NC2N1 (stereo unspecified)
inactive: outcome [1] | outcome [2] | outcome [3] | outcome [4] | outcome [5] | outcome [6] | outcome [7] | outcome [8]

COc1cccc2sc(N)nc12
inactive: outcome [1] | outcome [2] | outcome [3] | outcome [4] | outcome [5] | outcome [6] | outcome [7]

CCC(O)C(C)(C)C (stereo unspecified)
inactive: outcome [1] | outcome [2] | outcome [3] | outcome [4] | outcome [5] | outcome [6] | outcome [7] | outcome [8]

CCS(=O)(=O)CCn1c([N+](=O)[O-])cnc1C
inactive: fluorescence, % of fluorescein [1] 0.101% [at 18.6 µM] | fluorescence, % of fluorescent control [2] 0.0677% [at 18.6 µM] | activity change [3] 0.0328% [at 18.6 µM] | fluorescence, % of fluorescent control [4] -0.106% [at 18.6 µM] | fluorescence, % of Rose Bengal [5] 0.0121% [at 18.6 µM] | fluorescence, % of fluorescent control [6] 0.0838% [at 18.6 µM] | fluorescence, % of fluorescein control [7] -0.0978% [at 18.6 µM] | fluorescence, % of fluorescent control [8] 0.0125% [at 18.6 µM]

O=S1(=O)CCCC1
inactive: outcome [1] | outcome [2] | outcome [3] | outcome [4] | outcome [5] | outcome [6] | outcome [7] | outcome [8]

CCOC(=O)CCCCCCCCC(=O)OCC
inactive: outcome [1] | outcome [2] | outcome [3] | outcome [4] | outcome [5] | outcome [6] | outcome [7] | outcome [8]

BrC/C=C/CBr
inactive: fluorescence, % of fluorescein [1] 0.0238% [at 18.6 µM] | fluorescence, % of fluorescent control [2] -0.0065% [at 18.6 µM] | activity change [3] 0.0973% [at 18.6 µM] | fluorescence, % of fluorescent control [4] -0.0344% [at 18.6 µM] | fluorescence, % of Rose Bengal [5] 0.0351% [at 18.6 µM] | fluorescence, % of fluorescent control [6] -0.08% [at 18.6 µM] | fluorescence, % of fluorescein control [7] -0.0214% [at 18.6 µM] | fluorescence, % of fluorescent control [8] 0.058% [at 18.6 µM]

O=c1[nH]c(=O)c2ccccc2o1
inactive: outcome [1] | outcome [2] | outcome [3] | outcome [4] | outcome [5] | outcome [6] | outcome [7] | outcome [8]

C1=C\CC/C=C\CC/1
inactive: outcome [1] | outcome [2] | outcome [3] | outcome [4] | outcome [5] | outcome [6] | outcome [7] | outcome [8]

Cc1c(C(C)C)c(=O)n(-c2ccccc2)n1C
inactive: outcome [1] | outcome [2] | outcome [3] | outcome [4] | outcome [5] | outcome [6] | outcome [7] | outcome [8]

CC(C)C(=O)c1ccccc1
inactive: outcome [1] | outcome [2] | outcome [3] | outcome [4] | outcome [5] | outcome [6] | outcome [7]

COC(=O)CCC(=O)O
inactive: outcome [1] | outcome [2] | outcome [3] | outcome [4] | outcome [5] | outcome [6] | outcome [7] | outcome [8]

COc1cc2c3cc1Oc1cc(ccc1O)C[C@@H]1c4c(cc(OC)c(O)c4Oc4ccc(cc4)C[C@@H]3N(C)CC2)CC[N+]1(C)C
inactive: outcome [1] | outcome [2] | outcome [3] | outcome [4] | outcome [5] | outcome [6] | outcome [7] | outcome [8]

CC(C)CCO
inactive: outcome [1] | outcome [2] | outcome [3] | outcome [4] | outcome [5] | outcome [6] | outcome [7]

CCC(C)(CCC(C)C)C(=O)[O-].CCC(C)(CCC(C)C)C(=O)[O-].[Zn+2] (stereo unspecified)
inactive: outcome [1] | outcome [2] | outcome [3] | outcome [4] | outcome [5]

NS(=O)(=O)c1ccccc1OC(F)(F)F
inactive: outcome [1] | outcome [2] | outcome [3] | outcome [4] | outcome [5] | outcome [6] | outcome [7] | outcome [8]

CC(=O)/C=C/c1ccco1
inactive: outcome [1] | outcome [2] | outcome [3] | outcome [4] | outcome [5] | outcome [6] | outcome [7] | outcome [8]

O=CO
inactive: fluorescence, % of fluorescein [1] -0.109% [at 9.17 µM] | fluorescence, % of fluorescent control [2] -0.189% [at 9.17 µM] | activity change [3] -0.0948% [at 9.17 µM] | fluorescence, % of fluorescent control [4] -0.0633% [at 9.17 µM] | fluorescence, % of Rose Bengal [5] 0.0285% [at 9.17 µM] | fluorescence, % of fluorescent control [6] -0.136% [at 9.17 µM] | fluorescence, % of fluorescein control [7] -0.0013% [at 9.17 µM] | fluorescence, % of fluorescent control [8] 0.0876% [at 9.17 µM]

CC(C)COC(=O)CCCCC(=O)OCC(C)C
inactive: outcome [1] | outcome [2] | outcome [3] | outcome [4] | outcome [5] | outcome [6] | outcome [7] | outcome [8]

CC(=O)Nc1ccc(C)cc1
inactive: outcome [1] | outcome [2] | outcome [3] | outcome [4] | outcome [5] | outcome [6] | outcome [7] | outcome [8]

O=P(O)(O)OCC(O)CO (stereo unspecified)
inactive: outcome [1] | outcome [2] | outcome [3] | outcome [4] | outcome [5] | outcome [6] | outcome [7] | outcome [8]
